# Results taken from ChEMBL document CHEMBL3988442, “University of Dundee, Small-Polar-MMV Screening Library” (2021).
# For some of these results: Results with a measured potency or affinity are listed apart.
# Experiments:
# Parameters in all cases: scale not given: direction of the effect not stated beside the values
# [1] = target: Protein translocase subunit SecA (Escherichia coli (strain K12)) (UniProt P10408); assay: Assay to Identify E. coli SecA ATPase Inhibitors; format: functional; settings: 30 µM
# [2] = target: T1, Ubiquitin-activating enzyme e1, putative (Leishmania donovani (strain BPK282A1)) (UniProt E9BSI1); assay: Leishmania donovani Ubiquitin Activating Enzyme (LdE1); format: functional; settings: 30 µM
# T1 sequence (whole entry): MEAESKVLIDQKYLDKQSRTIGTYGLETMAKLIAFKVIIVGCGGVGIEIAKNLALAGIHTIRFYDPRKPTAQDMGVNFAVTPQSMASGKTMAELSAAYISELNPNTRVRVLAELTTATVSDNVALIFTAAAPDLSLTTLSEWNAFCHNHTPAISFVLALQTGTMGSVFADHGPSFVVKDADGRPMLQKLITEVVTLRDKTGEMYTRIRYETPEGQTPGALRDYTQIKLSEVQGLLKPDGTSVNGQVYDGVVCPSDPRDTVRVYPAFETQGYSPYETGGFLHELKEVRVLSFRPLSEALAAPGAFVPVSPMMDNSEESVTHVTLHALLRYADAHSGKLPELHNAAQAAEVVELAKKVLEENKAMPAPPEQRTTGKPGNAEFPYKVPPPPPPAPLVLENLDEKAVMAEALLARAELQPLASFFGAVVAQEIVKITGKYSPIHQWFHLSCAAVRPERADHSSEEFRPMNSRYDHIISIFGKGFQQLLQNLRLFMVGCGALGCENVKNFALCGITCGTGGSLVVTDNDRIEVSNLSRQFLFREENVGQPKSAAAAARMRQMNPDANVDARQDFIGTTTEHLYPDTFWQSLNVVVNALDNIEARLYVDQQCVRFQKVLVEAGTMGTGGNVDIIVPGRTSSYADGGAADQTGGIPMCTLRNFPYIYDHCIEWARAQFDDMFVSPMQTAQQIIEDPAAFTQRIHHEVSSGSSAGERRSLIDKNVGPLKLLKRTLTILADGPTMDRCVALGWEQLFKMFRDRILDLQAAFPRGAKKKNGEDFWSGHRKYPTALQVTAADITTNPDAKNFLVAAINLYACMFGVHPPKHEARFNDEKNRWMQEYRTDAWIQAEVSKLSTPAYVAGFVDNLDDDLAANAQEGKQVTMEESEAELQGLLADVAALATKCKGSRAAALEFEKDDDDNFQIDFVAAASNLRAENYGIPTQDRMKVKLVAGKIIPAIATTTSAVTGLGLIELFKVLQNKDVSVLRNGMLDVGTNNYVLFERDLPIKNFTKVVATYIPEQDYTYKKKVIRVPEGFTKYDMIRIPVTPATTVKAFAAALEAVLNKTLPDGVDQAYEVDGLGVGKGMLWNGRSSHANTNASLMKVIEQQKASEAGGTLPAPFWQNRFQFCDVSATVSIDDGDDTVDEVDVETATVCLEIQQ
# [3] = target: AMP-activated protein kinase, AMPK (Homo sapiens) (UniProt P54646+O43741+P54619+Q9UGJ0+Q9Y478+Q13131+Q9UGI9); assay: AMP-dependent Kinase enzyme assay. An in vitro enzyme assay that detects ADP turnover that is directly proportional to AMPK activity. This uses naive AMPK that is activated during the assay with MK-8722; format: functional; settings: 30 µM
# [4] = target: Sialic acid-binding Ig-like lectin 9 (Homo sapiens) (UniProt Q9Y336); assay: Hs-Siglec9 ALPHAscreen SOP 20170721; settings: 10 µM
# Trypanosoma cruzi = assay: Trypanosoma cruzi phosphomannomutase and mannose-1-phosphate guanylyltransferase assay; format: functional; settings: 10 µM
# [5] = target: T2, Arginase-2, mitochondrial (Homo sapiens) (UniProt P78540); assay: in vitro enzyme assay to detect the production of urea directly proportional to the activity of Arginase II; format: functional; settings: 33.3 µM; also: in the data most compounds retested in dose-response had high values
# T2 sequence (whole entry): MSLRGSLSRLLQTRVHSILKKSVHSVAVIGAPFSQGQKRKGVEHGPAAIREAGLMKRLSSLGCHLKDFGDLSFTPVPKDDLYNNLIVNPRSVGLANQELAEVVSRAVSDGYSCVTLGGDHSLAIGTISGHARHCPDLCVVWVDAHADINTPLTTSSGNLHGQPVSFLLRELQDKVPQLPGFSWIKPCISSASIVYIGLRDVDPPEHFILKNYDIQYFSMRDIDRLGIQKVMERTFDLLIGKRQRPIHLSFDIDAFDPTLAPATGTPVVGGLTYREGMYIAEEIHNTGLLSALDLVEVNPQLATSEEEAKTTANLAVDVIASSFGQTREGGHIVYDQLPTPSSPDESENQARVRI
# [6] = target: T3, Proteasome subunit beta (Trypanosoma cruzi) (UniProt O96673); assay: Trypanosoma cruzi proteasome chymotrypsin-like activity (TcProtChymo) assay.; also: in the data most compounds retested in dose-response had high values; format: functional; settings: 9.37 µM
# T3 sequence (whole entry): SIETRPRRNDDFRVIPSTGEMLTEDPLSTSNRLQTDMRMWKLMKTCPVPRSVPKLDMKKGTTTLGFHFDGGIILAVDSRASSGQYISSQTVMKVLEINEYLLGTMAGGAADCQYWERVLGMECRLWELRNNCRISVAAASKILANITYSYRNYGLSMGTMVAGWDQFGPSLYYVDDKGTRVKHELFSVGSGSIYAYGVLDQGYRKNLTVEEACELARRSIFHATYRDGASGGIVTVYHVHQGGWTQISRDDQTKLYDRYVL
# Homo sapiens = organism: Homo sapiens; assay: To identify inhibition of the IFN signalling (Jak-Stat) pathway via expression of an eGFP reporter gene under the control of an IFN-stimulated response element (ISRE) containing MxA promoter.; format: functional; settings: 30 µM
# [7] = target: T4, Tyrosyl-tRNA synthetase, putative (Trypanosoma cruzi (strain CL Brener)) (UniProt Q4DSP6); assay: Trypanosoma cruzi tyrosyl tRNA synthetase (TcYRS) _High Tyrosine SOP; format: functional; settings: 30 µM; also: in the data most compounds retested in dose-response had high values
# T4 sequence (whole entry): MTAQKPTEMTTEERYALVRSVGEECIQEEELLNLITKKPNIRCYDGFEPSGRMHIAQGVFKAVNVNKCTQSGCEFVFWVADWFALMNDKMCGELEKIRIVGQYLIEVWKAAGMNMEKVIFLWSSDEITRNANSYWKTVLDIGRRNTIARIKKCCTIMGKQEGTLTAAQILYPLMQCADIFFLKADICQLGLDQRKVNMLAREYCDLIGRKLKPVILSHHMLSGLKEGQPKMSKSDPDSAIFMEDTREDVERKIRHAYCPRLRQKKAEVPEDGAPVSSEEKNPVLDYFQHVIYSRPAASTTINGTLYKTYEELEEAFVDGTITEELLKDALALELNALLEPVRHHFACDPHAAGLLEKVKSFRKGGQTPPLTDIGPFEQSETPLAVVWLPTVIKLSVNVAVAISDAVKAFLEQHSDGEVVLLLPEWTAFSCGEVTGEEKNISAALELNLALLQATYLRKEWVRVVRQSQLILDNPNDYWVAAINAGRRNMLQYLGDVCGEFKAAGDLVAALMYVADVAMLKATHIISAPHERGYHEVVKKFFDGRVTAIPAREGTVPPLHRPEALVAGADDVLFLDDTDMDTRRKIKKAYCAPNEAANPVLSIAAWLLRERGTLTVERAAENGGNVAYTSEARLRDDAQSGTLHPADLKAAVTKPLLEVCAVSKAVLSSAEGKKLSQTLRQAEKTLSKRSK
# [8] = target: T4, Tyrosyl-tRNA synthetase, putative (Trypanosoma cruzi (strain CL Brener)); assay: Trypanosoma cruzi tyrosyl tRNA synthetase (TcYRS) SOP; format: functional; settings: 30 µM
# [9] = target: Chromo domain-containing protein 1 (Saccharomyces cerevisiae (strain ATCC 204508 / S288c) (Baker's yeast)) (UniProt P32657); assay: ScCHD-1 Enzyme Inhibition Assay; format: functional; settings: 30 µM; also: in the data most compounds retested in dose-response had high values
# Chain of Chromo domain-containing protein 1 (Saccharomyces cerevisiae (strain ATCC 204508 / S288c) (Baker's yeast)) (P32657 whole entry, the tested form may be a part): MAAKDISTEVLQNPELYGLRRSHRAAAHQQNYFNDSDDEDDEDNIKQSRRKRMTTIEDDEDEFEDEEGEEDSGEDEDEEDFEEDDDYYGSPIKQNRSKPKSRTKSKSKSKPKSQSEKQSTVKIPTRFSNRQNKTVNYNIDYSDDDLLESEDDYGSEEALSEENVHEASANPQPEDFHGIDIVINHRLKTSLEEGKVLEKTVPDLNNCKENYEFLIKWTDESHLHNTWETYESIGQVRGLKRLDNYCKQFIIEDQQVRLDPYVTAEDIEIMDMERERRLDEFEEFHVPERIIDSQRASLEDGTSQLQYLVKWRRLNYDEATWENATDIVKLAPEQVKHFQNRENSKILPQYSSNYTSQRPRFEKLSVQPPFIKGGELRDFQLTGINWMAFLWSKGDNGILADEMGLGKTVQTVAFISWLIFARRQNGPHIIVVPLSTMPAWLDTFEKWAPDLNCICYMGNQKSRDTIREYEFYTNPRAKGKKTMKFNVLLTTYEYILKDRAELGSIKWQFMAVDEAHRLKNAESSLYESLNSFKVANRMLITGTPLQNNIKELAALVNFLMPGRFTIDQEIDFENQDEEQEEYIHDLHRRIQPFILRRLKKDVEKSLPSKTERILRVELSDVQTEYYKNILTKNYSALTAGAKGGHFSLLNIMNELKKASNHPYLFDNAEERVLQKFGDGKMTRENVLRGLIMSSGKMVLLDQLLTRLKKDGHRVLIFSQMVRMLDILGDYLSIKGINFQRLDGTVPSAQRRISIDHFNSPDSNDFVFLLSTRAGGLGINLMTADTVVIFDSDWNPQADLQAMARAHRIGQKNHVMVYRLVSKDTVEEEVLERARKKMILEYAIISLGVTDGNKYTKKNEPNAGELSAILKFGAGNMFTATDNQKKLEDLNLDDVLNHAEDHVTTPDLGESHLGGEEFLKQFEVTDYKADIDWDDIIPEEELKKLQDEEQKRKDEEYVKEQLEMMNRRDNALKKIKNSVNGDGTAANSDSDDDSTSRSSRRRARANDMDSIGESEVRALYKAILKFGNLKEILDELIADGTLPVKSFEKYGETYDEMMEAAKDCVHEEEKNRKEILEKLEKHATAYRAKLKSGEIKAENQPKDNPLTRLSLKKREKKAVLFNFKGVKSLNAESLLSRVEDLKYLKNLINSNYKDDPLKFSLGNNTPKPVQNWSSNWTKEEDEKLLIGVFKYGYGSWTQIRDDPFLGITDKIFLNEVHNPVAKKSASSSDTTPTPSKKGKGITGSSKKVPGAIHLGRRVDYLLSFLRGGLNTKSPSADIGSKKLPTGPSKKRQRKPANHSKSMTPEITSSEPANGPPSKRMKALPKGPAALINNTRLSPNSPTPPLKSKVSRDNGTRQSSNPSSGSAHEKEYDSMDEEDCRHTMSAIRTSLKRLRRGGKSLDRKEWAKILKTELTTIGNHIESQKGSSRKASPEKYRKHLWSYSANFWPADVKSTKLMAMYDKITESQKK
# Chain of Sialic acid-binding Ig-like lectin 9 (Homo sapiens) (Q9Y336 whole entry): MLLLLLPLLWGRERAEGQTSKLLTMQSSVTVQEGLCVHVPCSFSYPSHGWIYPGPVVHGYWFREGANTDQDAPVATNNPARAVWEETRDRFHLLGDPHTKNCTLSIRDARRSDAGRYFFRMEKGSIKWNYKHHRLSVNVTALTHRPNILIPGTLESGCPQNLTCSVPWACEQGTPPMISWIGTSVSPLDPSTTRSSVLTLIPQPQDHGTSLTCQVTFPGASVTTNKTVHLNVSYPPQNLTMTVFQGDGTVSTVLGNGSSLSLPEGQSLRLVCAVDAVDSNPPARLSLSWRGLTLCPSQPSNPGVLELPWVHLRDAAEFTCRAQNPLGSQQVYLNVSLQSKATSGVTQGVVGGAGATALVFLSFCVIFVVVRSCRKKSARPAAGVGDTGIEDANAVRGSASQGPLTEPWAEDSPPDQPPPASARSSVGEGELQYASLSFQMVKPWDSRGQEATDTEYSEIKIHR
# Chain of Protein translocase subunit SecA (Escherichia coli (strain K12)) (P10408 whole entry): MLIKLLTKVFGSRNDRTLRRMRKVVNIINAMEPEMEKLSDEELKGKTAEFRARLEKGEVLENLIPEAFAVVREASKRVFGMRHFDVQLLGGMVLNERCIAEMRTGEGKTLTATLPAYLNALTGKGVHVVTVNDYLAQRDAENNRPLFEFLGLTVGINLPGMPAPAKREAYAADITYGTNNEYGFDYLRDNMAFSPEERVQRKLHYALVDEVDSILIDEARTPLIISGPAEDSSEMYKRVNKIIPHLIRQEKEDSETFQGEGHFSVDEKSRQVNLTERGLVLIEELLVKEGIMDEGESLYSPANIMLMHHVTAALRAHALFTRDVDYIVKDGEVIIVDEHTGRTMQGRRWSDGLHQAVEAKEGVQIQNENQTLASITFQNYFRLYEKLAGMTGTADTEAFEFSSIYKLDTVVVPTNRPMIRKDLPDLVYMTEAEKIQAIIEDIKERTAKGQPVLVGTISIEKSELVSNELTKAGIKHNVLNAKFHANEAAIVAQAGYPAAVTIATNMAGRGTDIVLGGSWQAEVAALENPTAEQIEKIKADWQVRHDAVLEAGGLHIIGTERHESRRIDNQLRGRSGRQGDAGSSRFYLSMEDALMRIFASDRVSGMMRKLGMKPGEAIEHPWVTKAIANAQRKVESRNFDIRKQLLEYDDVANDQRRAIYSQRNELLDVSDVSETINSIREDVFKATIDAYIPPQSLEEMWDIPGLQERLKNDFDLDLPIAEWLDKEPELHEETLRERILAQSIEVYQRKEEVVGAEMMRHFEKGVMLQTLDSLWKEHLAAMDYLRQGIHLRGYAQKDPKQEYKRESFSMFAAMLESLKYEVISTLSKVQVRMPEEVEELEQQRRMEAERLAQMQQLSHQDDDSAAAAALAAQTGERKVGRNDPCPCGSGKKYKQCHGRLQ
SMILES,Percent Effect [1] [%],Percent Effect [2] [%],Percent Effect [3] [%],Percent Effect [4] [%],Percent Effect (Trypanosoma cruzi) [%],Percent Effect [5] [%],Percent Effect [6] [%],Percent Effect (Homo sapiens) [%],Percent Effect [7] [%],Percent Effect [8] [%],Percent Effect [9] [%]
COc1cccc(N2CCN(CC(O)c3cc(C)sc3C)CC2)c1 (stereo unspecified),-4.6,20.3,6.95,-1.22,2.77,-2.55,5.62,19.5,15.1,22.1,-16.3
O=C(c1cccnc1)N1CCCC(c2cc(C(F)F)n3ncnc3n2)C1 (stereo unspecified),-4.9,9.46,12.9,2,-5.53,0.232,7.64,8.61,0,6.49,9.01
c1ccc(-c2nc(CN3CCCC3Cn3cncn3)cs2)cc1 (stereo unspecified),-2.21,-17.7,-1.4,4.03,3.68,-2.28,1.39,-16.9,4.43,3.8,25.8
COc1ccc(OCCCNC(=O)NCc2csc(C)n2)cc1,-3.63,16.2,2.75,-5.68,0.65,-4.62,7.54,20.4,8.91,15.8,-3.66
CCCOCC(=O)NC1CCc2nc(C)cn2C1 (stereo unspecified),-4.43,5.26,8.68,1.69,-2.04,-9.47,17.2,0.806,7.45,13,-0.543
CCN1CCOC(CNCc2ccccc2OCC(=O)N(C)C)C1 (stereo unspecified),-1.78,0,-9.78,0.0919,8.31,-2.88,-4.32,-7.21,1.48,13.6,-2.56
CCOc1cccc2c1OCC(C(=O)NS(=O)(=O)c1ccc(Cl)cc1)=C2,-8.58,-2.7,102,7.55,-5,-5.61,-2.52,18.9,-23.1,-33.3,-6.64
COCc1cn([C@@H]2c3ccccc3C3(CCNCC3)[C@H]2O)nn1,-4.27,9.72,2.64,16.1,6.71,24.7,3.16,3.98,4.21,10.3,-5.28
CS(=O)(=O)c1ccc(CNC2CCCN(c3cccnn3)C2)cc1 (stereo unspecified),-2.48,18.2,4.4,-0.526,0.686,6.53,12.5,9.14,8.57,21.2,-19
O=C(NCc1ccc(-c2ccn[nH]2)cc1)N1CCC(N2CCCC2)C1 (stereo unspecified),-6.43,2.63,-5.77,6.24,1.59,-5.4,4.65,5.01,10.3,18.5,1.9
CCOCC(O)CN1CCN(C(=O)c2cc(F)ccc2C)CC1 (stereo unspecified),-1.68,0,-2.69,-1.76,0.187,0,-3.72,-13.3,0.971,2.44,2.5
